Results filed as inconclusive are left out. Activity calls are given as the source filed them. Calls come from the whole dose curve; as a rule, active = well fitted cell-killing curve with a large enough effect; inconclusive = small, poorly fitted or top-dose-only effect; inactive = flat fitted curve, though single readings scatter.
What was measured:
[1] = Cell Viability - LYMP2-015 (AID 971); note: nearly all actives have a fitted effect of over 55% in size
Summary of the method: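 LYMP2-015 human lymphoblastoid cells (2500/well) in complete medium, compound-treated 24 h at 37 C; viability read as cellular ATP by CellTiter-Glo luminescence after 30 min at room temperature. AC50 from Hill-equation fits of qHTS concentration-response data.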

[2] = Cell Viability - LYMP2-017 (AID 972); note: series mostly up to about 92 µM; nearly all actives have a fitted effect of over 55% in size
Summary of the method: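 LYMP2-017 human lymphoblastoid cells (2500/well) settled 5 hr at 37 C, then exposed to compound 24 hr at 37 C in complete medium. Viability taken as intracellular ATP by CellTiter-Glo luminescence after 30 min at RT; AC50 from Hill fits.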

[3] = Cell Viability - LYMP2-019 (AID 973); note: nearly all actives have a fitted effect of over 55% in size
Source text: NIH Chemical Genomics Center [NCGC]
NIH Molecular Libraries Screening Centers Network [MLSCN]
National Institutes of Environmental Health Sciences [NIEHS]
National Toxicology Program [NTP]
We have developed a 1536-well cell-based assay for quantitative high throughput screening (qHTS) against a number of cell lines to determine in vitro cytotoxicity of small molecules. This particular assay uses a human lymphoblastoid cell line (LYMP2-019) purchased from Coriell Institute for Medical Research.
NCGC Assay Protocol Summary:
The CellTiter-Glo luminescent cell viability assay (Promega) is a homogeneous method to measure the number of viable cells in culture. The end point readout of this assay is based on quantitation of intracellular ATP, an indicator of metabolic activity, using the luciferase reaction. Luciferase catalyzes the oxidation of beetle Luciferin to oxyluciferin and light in the presence of ATP. The luminescent signal is proportional to amount of ATP present.
Using the CellTiter-Glo luminescent cell viability assay, the amount of cellular ATP was measured in the lymphoblastoid cell line with complete culture medium following compound treatment for 24 hours. The assay was performed in opaque white Kalypsys 1536-well plates. In the screen, tetraoctylammonium bromide was used as positive control. Library compounds were measured for their ability to cause acute toxicity in the cell line, as reflected by a decrease in intracellular ATP levels, in a concentration-dependent manner. […] AC50 values were determined from concentration-response data modeled with the standard Hill equation.
qHTS protocol for CellTiter Glo lymphoblastoid cellular assay
[Step] [Parameter] [Value] [Description]
1. Reagent; 5 uL; 2500 lymphoblastoid cells/well
2. Time; 5 hr; 37 C incubation
4. Controls; 23 nL; Tetraoctylammonium bromide 6.4pM to 92 uM
5. Time; 24 hr; 37 C incubation
6. Reagent; 5 uL; CellTiter Glo reagent […]
8. Detection; Luminescence; Viewlux plate reader
Keywords: cell viability, cytotoxicity, lymphoblastoid cell line, luminescence, NTPHTS, NTPHTS_NCGC, NIEHS, DSSTox, MLSMR, MLSCN, NIH Roadmap, qHTS, NCGC

[4] = Cell Viability - LYMP2-021 (AID 974);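 note: compound exposure lasts 24 hours at 37 °C; nearly all actives have a fitted effect of over 55% in size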
Summary of the method: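 Human lymphoblastoid LYMP2-021 cells, 2500/well in complete medium, treated 24 hours at 37 C. Intracellular ATP by CellTiter-Glo luminescence (30 min, RT); AC50 from Hill fits of concentration-response.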

[5] = Cell Viability - LYMP2-023 (AID 975)
Summary of the method: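 LYMP2-023 human lymphoblastoid cells, 2500/well, preincubated 5 hr at 37 C, then compound-treated 24 hr at 37 C in complete medium. CellTiter-Glo luminescence (ATP) after 30 min at room temperature; AC50 from Hill-equation fits; tetraoctylammonium bromide positive control.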

[6] = Cell Viability - LYMP2-025 (AID 976); note: series mostly up to about 92 µM
Summary of the method: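 Human lymphoblastoid LYMP2-025 cells, 2500/well, exposed 24 h at 37 C in complete medium in 1536-well qHTS. Viability as cellular ATP by CellTiter-Glo luminescence; AC50 from Hill fits of concentration-response data.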

[7] = Cell Viability - LYMP2-002 (AID 977);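 note: series mostly up to about 92 µM; compound exposure lasted 24 h at 37 °C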
Summary of the method: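 Cytotoxicity is scored as concentration-dependent loss of cellular ATP in a human lymphoblastoid line after 24 hr compound treatment at 37 C. AC50 is obtained by modelling concentration-response data with the Hill equation.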

[8] = Cell Viability - LYMP2-006 (AID 978); note: series mostly up to about 92 µM; nearly all actives have a fitted effect of over 60% in size
Summary of the method: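 qHTS, 1536-well; 2500 cells/well, 5 hr 37 C; cpd 24 hr 37 C; CellTiter-Glo 30 min RT; luminescence. Tetraoctylammonium bromide pos. ctrl. AC50 via Hill eqn.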

[9] = Cell Viability - LYMP2-007 (AID 979);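 note: cells exposed to compound for 24 h before reading; nearly all actives have a fitted effect of over 60% in size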
Summary of the method: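 Human lymphoblastoid LYMP2-007 cells (2500/well) preincubated 5 h at 37 C, then treated 24 h at 37 C in complete medium. Viability by CellTiter-Glo ATP luminescence after 30 min at room temperature; AC50 from Hill fits.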

[10] = Cell Viability - LYMP2-008 (AID 980); note: nearly all actives have a fitted effect of over 60% in size
Summary of the method: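 LYMP2-008 lymphoblastoid cells (2500/well) plated 5 h, then treated 24 h at 37 C in complete medium. Viability read as intracellular ATP by CellTiter-Glo luminescence after 30 min at room temperature; AC50 from Hill fits.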

Measured: outcome

Cc1ccc(N)cc1O
inactive: all assays above

CC(=O)O[C@@H]1CC(C)=C2[C@H]1[C@H](C)CC[C@H]2/C=C(\C)C(=O)O
inactive: all assays above

Nc1ccccc1N
not listed: [7] | [8] | [10]
inactive: all other assays above
